From the supplement of paper PMC10646978
± gives the standard deviation.

Key:
Conditions in all cases: modulator concentration 10 µM
[1] = test system: RAW-Dual (murine macrophage reporter line); experiment: NF-kB reporter (SEAP) activity fold change vs agonist alone; higher = enhanced NF-kB activity
Method in brief: (§1)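 Compound reached 10 μM final in each well by pin transfer, onto RAW-Dual murine macrophage reporter cells seeded at 50 000 per well in 384-well plates. After 1 hour at 37 °C, the cells were stimulated overnight with a PRR agonist. SEAP in the supernatant was read with QUANTI-Blue at 620 nm absorbance for NF-κB, and Lucia luciferase was read with QUANTI-Luc luminescence for IRF. Each signal was turned into fold change against the mean agonist-only control on the same plate, and two replicate plates were averaged with propagated errors.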

[2] = test system: RAW-Dual (murine macrophage reporter line); experiment: IRF reporter (Lucia luciferase) activity fold change vs agonist alone; higher = enhanced IRF activity
Method in brief: as §1

[3] = test system: RAW-Dual (murine macrophage reporter line); experiment: viability score (confluency relative to resting cells, overnight) (fraction); higher = more viable, active = viable (0.7 or more)
Method in brief: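 RAW-Dual macrophages in 384-well plates were exposed overnight to compound at 10 μM final. Confluency was imaged with IncuCyte, and two confluency masks were generated with IncuCyte software over all imaged wells. The viability score is confluency expressed relative to resting cells. Compounds were called viable if both masks exceeded 70% of resting cells.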

[4] = agonist: CpG ODN 1826 0.5 ug/mL

Row | Compound | NF-kB reporter [1, 4] | NF-kB reporter ([1]; agonist: LPS 0.1 ug/mL) | NF-kB reporter ([1]; agonist: MPLA […]) | IRF reporter ([2]; agonist: 3'3'-cGAMP 10 ug/mL) | IRF reporter ([2]; agonist: LPS 0.1 ug/mL) | IRF reporter ([2]; agonist: MPLA […]) | viability score [3]
1 | COc1ccc(N2C(=O)C(=Cc3ccc(OCc4ccc(F)cc4)c(OC)c3)C(=O)NC2=S)cc1 | 1.08 ± 0.11 | 1.04 ± 0.085 | 0.932 ± 0.057 | 0.919 ± 0.042 | 1.02 ± 0.062 | 1.05 ± 0.13 | 1.01 (active)
2 | CC12CCC3C(CC=C4CC(O)CCC43C)C1CC(=Cc1cccc(F)c1)C2=O (stereo unspecified) | 0.722 ± 0.046 | 1 ± 0.061 | 1.05 ± 0.083 | 0.907 ± 0.03 | 1.61 ± 0.13 | 1.31 ± 0.12 | 0.933 (active)
3 | O=C1NC(=O)N(c2ccccc2F)C(=O)C1=Cc1cc(Cl)ccc1OCc1ccc([N+](=O)[O-])cc1 | 0.892 ± 0.071 | 1.05 ± 0.078 | 0.744 ± 0.045 | 0.741 ± 0.018 | 0.972 ± 0.087 | 0.855 ± 0.16 | 1.01 (active)
4 | Cc1cc(OC(=O)C2CCCCC2)c2c3c(c(=O)oc2c1)CCC3 | 0.947 ± 0.094 | 1.01 ± 0.063 | 0.968 ± 0.058 | 0.948 ± 0.042 | 1.29 ± 0.13 | 1.13 ± 0.07 | 1.01 (active)
5 | C=C1C[C@@H]2[C@H](CC[C@]3(C)C(=O)CC[C@@H]23)[C@@]2(C)C=CC(=O)C=C12 | 0.843 ± 0.064 | 0.79 ± 0.091 | 0.984 ± 0.033 | 0.789 ± 0.051 | 0.911 ± 0.095 | 0.908 ± 0.16 | 0.987 (active)
6 | CCCCCC(=O)NC(Oc1ccc([N+](=O)[O-])cc1)C(Cl)(Cl)Cl (stereo unspecified) | 0.988 ± 0.091 | 1.08 ± 0.07 | 1 ± 0.035 | 0.896 ± 0.22 | 1.06 ± 0.085 | 1.03 ± 0.069 | 1 (active)
7 | CCC1CN2CCC1CC2C(O)c1ccnc2ccc(OC)cc12 (stereo unspecified) | 1.05 ± 0.25 | 1.16 ± 0.066 | 1.1 ± 0.08 | 0.565 ± 0.021 | 1.21 ± 0.17 | 1.33 ± 0.26 | 0.983 (active)
8 | CC(=O)CC(c1ccccc1)c1c(OC(C)=O)c2ccccc2oc1=O (stereo unspecified) | 0.865 ± 0.059 | 0.925 ± 0.11 | 0.779 ± 0.1 | 0.908 ± 0.03 | 1.3 ± 0.1 | 1.14 ± 0.19 | 1 (active)
9 | COc1ccc2c(c1)[nH]c1c(C)nccc12 | 0.6 ± 0.047 | 0.885 ± 0.074 | 0.949 ± 0.09 | 0.431 ± 0.019 | 0.653 ± 0.11 | 0.594 ± 0.11 | 1.03 (active)
10 | Fc1ccc(CNCCc2c[nH]c3ccccc23)cc1 | 0.733 ± 0.32 | 1.08 ± 0.15 | 0.955 ± 0.075 | 0.751 ± 0.063 | 1.1 ± 0.12 | 1.29 ± 0.28 | 0.599 (inactive)
11 | C=C(C)C1Cc2c(ccc3c2OC2COc4cc(OC)c(OC)cc4C2C3=O)O1 (stereo unspecified) | 1.6 ± 0.13 | 1.02 ± 0.1 | 1.75 ± 0.18 | 0.515 ± 0.028 | 1.64 ± 0.27 | 2.07 ± 0.4 | 0.924 (active)
12 | CC12CCC3C(CCC4CC(O)CCC43C)C1CCC2=O (stereo unspecified) | 0.888 ± 0.066 | 1.04 ± 0.051 | 0.98 ± 0.021 | 0.949 ± 0.1 | 0.985 ± 0.033 | 0.972 ± 0.11 | 1.01 (active)
13 | COC(=O)c1ccc(N2C(=O)NC(=O)C(=Cc3ccc(OCc4ccccc4F)cc3)C2=O)cc1 | 1.06 ± 0.11 | 1.04 ± 0.057 | 0.88 ± 0.056 | 0.942 ± 0.043 | 1.25 ± 0.24 | 1.08 ± 0.25 | 1 (active)
